Bioassay records: PubChem, Broad Institute
In the library only some 3.3% were active in any assay of this set; here they are far more common.
FGF22 binding = shifts melting point of recombinant human FGF22; AID 651658; activity (Tm shift, normalised), % at 9.99 µM; 340,000 tested, 1.5% active; recombinant FGF22 thermal shift, SYPRO orange fluorescence; percent of sucrose octasulfate shift, DMSO zero; Q9HCT0;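 active = mean Tm shift, scaled 0 neutral to 100 positive control, at about 1.3% or above, every replicate too, limit read from the data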
Target sequence (Q9HCT0 whole entry, looked up): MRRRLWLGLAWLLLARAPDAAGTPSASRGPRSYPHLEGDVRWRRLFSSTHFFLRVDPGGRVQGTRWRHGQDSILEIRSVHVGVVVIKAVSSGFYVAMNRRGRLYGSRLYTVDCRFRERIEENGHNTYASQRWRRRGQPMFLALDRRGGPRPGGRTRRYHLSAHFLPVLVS
GSIS activator = primary screen for activators of insulin secretion dependent on glucose, INS-1E cells, GLuc reporter luminescence | INS-1E GLuc reporter insulin secretion, 2-3 h | activation, % at 16.6 µM | 370,000 tested, 0.61% active;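 active = lowest replicate activation of at least 40%, so every replicate reaches that level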;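 note: 0% = median of neutral control wells and 100% = median of IBMX positive control wells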
ERAP1 inh = blocks human ERAP1 aminopeptidase activity. Q9NZ08. 340,000 tested, 0.15% active. AID 652197. inhibition, % at 10.7 µM. recombinant ERAP1, Leu-AMC fluorescence, 60 min;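 active = mean replicate inhibition of at least 30%, or all replicates individually reaching that 30% level; inactive = mean below 30% and not every replicate reaching it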;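 note: 0% = neutral control wells and 100% = L-leucinethiol positive control wells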
CASP6 VEID inh = caspase-6 (human) enzyme inhibition; purified caspase-6, Z-VEID-R110 cleavage fluorescence; inhibition, % at 12.5 µM; P55212; 350,000 tested, 0.53% active;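 active = mean inhibition across replicates at least about 35%, with every replicate also reaching that limit, limit read from the data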;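 note: 0% = median of neutral control wells and 100% = no fluorescence left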
SIRT5 inh = sirtuin-5 (human) deacylase inhibition. Q9NXA8. Purified SirT5, succinyl-peptide AMC, trypsin-coupled fluorescence. inhibition, % at 15 µM. 330,000 tested, 1.1% active; in the data active = inhibition above about 15%
Target sequence (Q9NXA8 whole entry, looked up): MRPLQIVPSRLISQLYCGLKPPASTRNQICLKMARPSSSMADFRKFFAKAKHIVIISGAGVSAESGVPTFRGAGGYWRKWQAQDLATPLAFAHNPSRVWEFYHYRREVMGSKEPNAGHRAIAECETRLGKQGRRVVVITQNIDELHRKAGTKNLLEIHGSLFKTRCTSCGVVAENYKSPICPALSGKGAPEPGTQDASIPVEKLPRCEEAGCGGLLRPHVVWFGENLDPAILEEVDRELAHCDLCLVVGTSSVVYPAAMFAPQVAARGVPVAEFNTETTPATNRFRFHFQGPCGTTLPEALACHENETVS
* hit, by the source's call.

For CC(C)C#Cc1ccc([C@H]2[C@H]3CN(C(=O)c4ccc(F)cc4)CCCCN3[C@H]2CO)cc1 the results were FGF22 binding -0.6, GSIS activator -16.7, ERAP1 inh -0.6, CASP6 VEID inh -4.4 and SIRT5 inh 0.7.
Screening CCCNC(=O)c1ccccc1NC(=O)COc1ccc(OC)cc1 returned GSIS activator 56.6*.
For CC(C)NC(=O)N1CC(=O)N2[C@H](C1)[C@H](c1ccc(/C=C/c3ccccc3)cc1)[C@@H]2CO the results were FGF22 binding -0.2, GSIS activator -11.8, ERAP1 inh -0.3, CASP6 VEID inh 1.6 and SIRT5 inh -3.2.
Screening COCCN1CCN(Cc2nc(C3(c4ccc(C)cc4)CCCC3)no2)CC1 returned FGF22 binding 43.2*, GSIS activator -13.6, ERAP1 inh 0.5, CASP6 VEID inh 3.2 and SIRT5 inh 3.5.
`COc1ccc(NC(=O)Nc2ccc3c(c2)CC(=O)N([C@@H](C)CO)C[C@@H](C)[C@@H](CN(C)S(=O)(=O)c2ccc(F)cc2)O3)cc1` gave FGF22 binding -0.3, GSIS activator -6.6, ERAP1 inh 0.8, CASP6 VEID inh 3.2 and SIRT5 inh -6.2.
Cc1ccc(/C=C2\SC(=S)N(CCCC(=O)Nc3cc(C)on3)C2=O)cc1 was read as FGF22 binding 0.0, GSIS activator 10.0, ERAP1 inh -1.1, CASP6 VEID inh -3.0 and SIRT5 inh -1.0.
`CO[C@H]1CN(C)C(=O)c2ccc(NC(=O)C3CC3)cc2OC[C@@H](C)N(C(=O)c2ccncc2)C[C@H]1C` gave FGF22 binding -0.1, GSIS activator -4.1, ERAP1 inh 6.6, CASP6 VEID inh 0.1 and SIRT5 inh -0.7.
Cc1c(C(=O)N2CCN(C)CC2)oc2ccc(Br)cc12 was read as FGF22 binding -0.1, GSIS activator 3.1, CASP6 VEID inh 2.1 and SIRT5 inh -2.2.
Screening O=C(CCn1c(=O)oc2ccccc21)Nc1cccc(Cl)c1 returned FGF22 binding 0.0, GSIS activator -1.9, ERAP1 inh 2.7, CASP6 VEID inh -0.5 and SIRT5 inh -1.2.
For CC1CCCC(C)N1C(=O)CSc1nnc(COc2cccc3cccnc23)o1 (centres undefined) the results were FGF22 binding 43.2*, GSIS activator -2.5, ERAP1 inh -4.3, CASP6 VEID inh 2.6 and SIRT5 inh -0.7.
For COCC(=O)N1C[C@@H]2[C@H](c3ccccc31)[C@@H](CO)N2C(=O)C1CCOCC1 the results were GSIS activator -2.2.
For CC1Cc2ccccc2N1CC(=O)Nc1ccc(S(=O)(=O)N(C)C)cc1 (centres undefined) the results were FGF22 binding 0.4, GSIS activator 3.4, ERAP1 inh -1.3, CASP6 VEID inh -1.0 and SIRT5 inh -3.5.
For Cc1cc(C)cc(C(=O)N2CCN=C2c2ccccc2)c1 the results were FGF22 binding 43.2*, GSIS activator 4.1, ERAP1 inh -8.2, CASP6 VEID inh -3.7 and SIRT5 inh -1.7.
For C[C@H]1CN([C@@H](C)CO)C(=O)c2cc(C#Cc3ccncc3)cnc2O[C@@H]1CN(C)CC1CCCC1 the results were FGF22 binding -0.1, GSIS activator -4.3, ERAP1 inh -0.5, CASP6 VEID inh 1.4 and SIRT5 inh 3.2.
For COc1ccc(N=C2S/C(=C\c3ccc(OCC(=O)O)cc3)C(=O)N2CCc2c[nH]c3ccccc23)cc1 the results were FGF22 binding 0.9, GSIS activator -2.7, ERAP1 inh 4.9, CASP6 VEID inh 82.5* and SIRT5 inh 49.8*.
For COc1ccc(-c2cc3ccccc3oc2=O)cc1NC(=S)NC(=O)c1ccc2c(c1)OCCO2 the results were GSIS activator 93.9*.
`C[C@@H]1CCCCO[C@H](CN(C)S(=O)(=O)c2ccc(Cl)cc2)[C@@H](C)CN([C@H](C)CO)C(=O)c2cc(NC(=O)Nc3ccc(F)cc3)ccc2O1` gave FGF22 binding -0.1, GSIS activator 19.2, ERAP1 inh -0.3, CASP6 VEID inh -0.8 and SIRT5 inh 15.7*.
O=C1NC(=Nc2ccccc2Cl)S/C1=C\c1cc([N+](=O)[O-])ccc1O was read as FGF22 binding 0.1, GSIS activator -27.0, ERAP1 inh 0.4, CASP6 VEID inh 17.2 and SIRT5 inh 6.2.
For CCC(=O)Nc1ccc2c(c1)C(=O)N(C)C[C@H](OC)[C@H](C)CN(C(=O)Cc1ccccn1)[C@@H](C)CO2 the results were FGF22 binding 0.2, GSIS activator 4.2, ERAP1 inh -2.0, CASP6 VEID inh -0.4 and SIRT5 inh -0.5.
Screening NS(=O)(=O)c1ccc(CCNC(=O)c2ccncc2)cc1 returned FGF22 binding -0.3, GSIS activator -8.0, ERAP1 inh 1.9, CASP6 VEID inh 1.6 and SIRT5 inh -5.6.
O=C(O)c1c2c(nc3ccc(S(=O)(=O)N4CCC(C(=O)NCc5ccc(Cl)cc5)CC4)cc13)CCCC2 was read as FGF22 binding -0.2, GSIS activator -8.2, ERAP1 inh -6.2, CASP6 VEID inh 64.5* and SIRT5 inh 6.4.
Screening C=CCn1c(SCC#N)nc2sc(CC)cc2c1=O returned FGF22 binding -0.5, GSIS activator 88.7*, ERAP1 inh -5.0, CASP6 VEID inh 3.1 and SIRT5 inh -1.7.
For C[C@@H]1CN([C@@H](C)CO)C(=O)c2cccc(NS(=O)(=O)c3cccs3)c2O[C@@H]1CN(C)S(=O)(=O)c1ccccc1 the results were FGF22 binding 0.2, GSIS activator -20.2, ERAP1 inh 1.6, CASP6 VEID inh 36.6* and SIRT5 inh -5.0.
For C[C@H](CO)N1C[C@H](C)[C@@H](CN(C)Cc2ccc(Cl)c(Cl)c2)Oc2ccc(NS(=O)(=O)c3ccccc3)cc2CC1=O the results were FGF22 binding 0.0, GSIS activator -27.4, ERAP1 inh -0.6, CASP6 VEID inh -1.2 and SIRT5 inh 28.0*.
For CCNC(=O)C[C@H]1CC[C@@H]2[C@H](COc3ccc(NC(=O)Nc4ccccc4F)cc3C(=O)N2C)O1 the results were FGF22 binding -0.1, GSIS activator -11.1, ERAP1 inh -1.9, CASP6 VEID inh 1.5 and SIRT5 inh -2.3.
`Cc1ccc(-c2ccc([C@@H]3[C@@H](CO)N4C(=O)CN(C(=O)Cc5ccccn5)C[C@@H]34)cc2)cc1` gave GSIS activator 3.2 and SIRT5 inh 1.7.
For COC(=O)CN1C(=O)COc2ccc(S(=O)(=O)N3CCCCC3)cc21 the results were FGF22 binding -0.2, GSIS activator -6.2, ERAP1 inh 1.9 and CASP6 VEID inh 51.8*.
For CC(C)C#Cc1ccc2c(c1)O[C@H](CN(C)Cc1ccccc1)[C@@H](C)CN([C@@H](C)CO)S2(=O)=O the results were FGF22 binding -0.5, GSIS activator 37.6, ERAP1 inh 0.8, CASP6 VEID inh -1.4 and SIRT5 inh 7.6.
CCOc1ccc(-n2c(=S)sc3c(=O)[nH]c(SCC(=O)N4CCC(C)CC4)nc32)cc1 was read as GSIS activator -10.5, ERAP1 inh 4.0 and CASP6 VEID inh 42.6*.
